Measured values: article PMC4336329 (PLoS ONE, 2015)
The campaign covered roughly 310,000 compounds. About 14,000 (4.5%) showed an effect of 50% or more. Effects have a minus sign here. Shown is part of a subset that was picked to be rich in strong results.

target: human ether-à-go-go-related gene (hERG) potassium channel (human, UniProt Q12809); experiment: primary screen, population patch clamp on CHO cells stably expressing hERG; higher = less effect of the substance
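Further: peak tail current of the secondary pulse compared with the same well before compound.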

Chain of human ether-à-go-go-related gene (hERG) potassium channel (Q12809 whole entry, looked up): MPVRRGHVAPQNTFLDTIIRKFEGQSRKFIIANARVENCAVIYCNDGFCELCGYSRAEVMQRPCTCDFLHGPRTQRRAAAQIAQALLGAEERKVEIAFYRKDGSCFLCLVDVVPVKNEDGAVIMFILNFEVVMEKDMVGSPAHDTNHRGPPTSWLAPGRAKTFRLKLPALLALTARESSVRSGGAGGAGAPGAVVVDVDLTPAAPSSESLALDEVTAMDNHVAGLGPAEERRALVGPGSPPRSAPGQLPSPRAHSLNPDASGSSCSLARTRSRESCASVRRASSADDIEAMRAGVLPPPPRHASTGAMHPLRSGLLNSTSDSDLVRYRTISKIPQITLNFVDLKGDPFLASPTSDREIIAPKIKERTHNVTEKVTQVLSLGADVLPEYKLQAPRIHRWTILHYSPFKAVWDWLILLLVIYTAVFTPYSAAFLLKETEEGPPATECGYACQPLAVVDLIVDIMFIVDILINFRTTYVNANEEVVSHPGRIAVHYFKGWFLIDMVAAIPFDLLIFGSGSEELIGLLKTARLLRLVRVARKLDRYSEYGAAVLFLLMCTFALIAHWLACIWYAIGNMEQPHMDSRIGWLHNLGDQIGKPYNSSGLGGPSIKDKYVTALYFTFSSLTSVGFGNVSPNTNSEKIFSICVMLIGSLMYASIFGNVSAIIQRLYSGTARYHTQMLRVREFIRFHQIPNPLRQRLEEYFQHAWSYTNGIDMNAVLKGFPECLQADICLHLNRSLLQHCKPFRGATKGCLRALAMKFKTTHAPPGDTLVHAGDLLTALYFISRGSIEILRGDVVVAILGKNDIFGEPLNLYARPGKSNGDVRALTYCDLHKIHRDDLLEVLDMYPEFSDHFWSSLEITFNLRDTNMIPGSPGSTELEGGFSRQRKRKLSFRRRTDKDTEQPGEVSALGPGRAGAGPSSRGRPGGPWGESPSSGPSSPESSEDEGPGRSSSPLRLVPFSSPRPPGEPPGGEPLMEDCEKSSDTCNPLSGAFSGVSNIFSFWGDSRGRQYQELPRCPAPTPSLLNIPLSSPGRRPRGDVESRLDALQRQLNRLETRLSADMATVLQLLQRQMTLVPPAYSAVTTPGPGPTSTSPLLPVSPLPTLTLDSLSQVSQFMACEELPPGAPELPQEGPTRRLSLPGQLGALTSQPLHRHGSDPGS

| Compound | hERG current change (%, negative = inhibition) at 10uM [%] |
| --- | --- |
| COc1cccc(NC(=O)CCNS(=O)(=O)c2ccc3c(c2)CC(C)N3C(=O)C2CC2)c1 (centres unmarked) | -5.18 |
| O=C(Nc1ccccc1Cl)N1CCN(c2ccc3nnc(-c4ccccc4)n3n2)CC1 | -73.5 |
| CCn1c(=O)cc(OCC(=O)NC(C)c2ccc3c(c2)OCCO3)c2ccccc21 (centres unmarked) | -4.48 |
| CCOc1cc(S(=O)(=O)NCCCN2CCOCC2)ccc1F | 3.16 |
| Cc1ccc(S(=O)(=O)N2CCN(C(=O)COC(=O)CCc3ccccc3)CC2)c(C)c1 | -8.38 |
| COc1ccc(C)cc1-n1c(SCC(=O)Nc2cccc(C(=O)O)c2)nc2ccccc2c1=O | 12 |
| Cc1cc(N(C)Cc2ccccc2)nc2cc(O)ccc12 | -56.4 |
| CCOCCCn1c(SCC(=O)NC2CCCC2)nc2ccccc2c1=O | -1.74 |
| CCOC(=O)c1ccc(NCc2cccnc2)cc1 | 0.518 |
| CCOC(=O)CSc1nnc(-c2cc(OC)c(OC)c(OC)c2)o1 | 12.1 |
| Cn1c2ccccc2c2c(C(=O)NCc3ccco3)cn(C3CCCCC3)c(=O)c21 | -33.4 |
| CC(C)(C)C(=O)Nc1ccc(S(=O)(=O)c2ccc(NC(=O)C(C)(C)C)cc2)cc1 | 18.6 |
| CC(=O)c1cn(CC(=O)NCc2cccnc2)c2ccccc12 | 3.67 |
| O=C(C1CCN(c2ncnc3c2nc2n3CCCCC2)CC1)N1CCN(c2ccc(F)cc2)CC1 | -51.5 |
| Cc1ccc(N2C(=O)CC(Sc3ncn[nH]3)C2=O)cc1C (centres unmarked) | 14.2 |
| CC1CCc2c(sc(NC(=O)CN3CCN(C(=O)c4ccco4)CC3)c2C#N)C1 (centres unmarked) | -41.5 |
| Cc1ccc(C(=O)COC(=O)CNC(=O)c2ccc(Br)o2)cc1[N+](=O)[O-] | 4.86 |
| COc1ccc(C2=Nn3c(nnc3-c3cc(C)[nH]n3)SC2)cc1 | -64 |
| Cc1ccc2c(c1)C1CN(C)CCC1N2C(=S)NC(=O)c1ccc(Br)cc1 (centres unmarked) | -67.1 |
| Cc1nnc(N2CCC(C(=O)NC3CCC(C)CC3)CC2)c2nn(-c3ccc(Cl)cc3)c(C)c12 (centres unmarked) | 18.8 |
| O=C(CSC1=Nc2ccccc2C2=NC(CC(=O)NC3CCCCC3)C(=O)N12)NCc1ccco1 (centres unmarked) | -29.9 |
| O=C(Cc1cn(Cc2cccc(Cl)c2)c2ccccc12)N1CCCC1 | -50 |
| O=C(COC(=O)CCc1ccc(S(=O)(=O)N2CCOCC2)cc1)Nc1cccc(Cl)c1 | -30.3 |

| Compound | hERG current change (%, negative = inhibition) at 10uM [%] |
| --- | --- |
| CC(C)[C@H](NC(=O)[C@@H]1Cc2ccccc2CN1)C(=O)Nc1ccc2c(c1)OCCO2 | -30.2 |
| Cc1cc(=O)oc2cc(OCC(=O)N3CCN(C(C)c4ccccc4)CC3)c(Cl)cc12 (centres unmarked) | -35.1 |
| Cc1[nH][nH]c(=O)c1C(c1cc([N+](=O)[O-])ccc1O)c1c(C)[nH][nH]c1=O | -62.5 |
| CCCc1c(O)nc(SCC(=O)O)[nH]c1=O | 67.7 |
| Cc1c(Cc2ccccc2)sc(NC(=O)/C=C/c2cccc3ccccc23)c1C(N)=O | 20 |
| CN1CCc2nc3sc(C#N)c(N)c3c(-c3cccs3)c2C1 | -56.8 |
| CCCCN1CCc2c(c3ccccc3n2Cc2ccccc2)C1 | -72.9 |
| CC1(C)CC(=O)N(CC(=O)O)c2ccccc2S1(=O)=O | 3.52 |
| COc1cccc(CN2CCNC(=O)C2CC(=O)O)c1OC (centres unmarked) | 11.4 |
| CCCC(C)C(=O)Nc1ccccc1C(=O)OCC (centres unmarked) | -4.39 |
| CCCc1cc(=O)[nH]c(SC(C)C(=O)Nc2ccc3c(c2)OCCO3)n1 (centres unmarked) | -7.38 |
| COc1ccccc1NC(=O)Cn1cncc1-c1ccc([N+](=O)[O-])cc1 | 2.57 |
| S=c1[nH]nc(-c2ccccc2)n1/N=C/c1cccc(Br)c1 | 21.4 |
| O=C(OCc1ccccc1Cl)c1cc([N+](=O)[O-])ccc1N1CCOCC1 | -23.1 |
| CSc1nc(O)c(C(c2ccc(OC(C)C)cc2)c2c(O)nc(SC)[nH]c2=O)c(=O)[nH]1 | 16.9 |
| CN(C)c1nc(N)c([N+](=O)[O-])c(N2CCCCCC2)n1 | 2.69 |
| Cc1c(NC(=O)c2ccco2)cccc1C(=O)NN1C(=O)c2ccccc2C1=O | 16.4 |
| COC(=O)c1ccc(-c2noc(CN(Cc3nccn3C)C(C)C)n2)cc1 | -37 |
| COc1ccc(-c2c[n+]3c4n2CCCCC4=C(c2ccccc2)C3)cc1.[Br-] | -75.1 |
| COc1ccc(Nc2c3c(nc4ccccc24)CCC3)cc1.Cl | -70.9 |
| Cc1cc(C)nc(SCc2ccc(C(=O)N/N=C/c3cccnc3)cc2)n1 | -17.3 |
| C=CCNC(=O)c1onc(CSc2ccc(F)c(F)c2)c1C(=O)NCC=C | -64.5 |
| COc1cc(NC(=O)C23CC4CC(C2)CC(n2nnc(C)n2)(C4)C3)c(OC)cc1Cl | 4.76 |

| Compound | hERG current change (%, negative = inhibition) at 10uM [%] |
| --- | --- |
| Oc1c(Br)cc(Br)cc1CN1CCN(Cc2ccccc2)CC1 | -3.14 |
| COCC1CCN(C(=O)c2ccc3oc(Cc4ccccc4)nc3c2)C1 (centres unmarked) | -0.23 |
| COc1ccc(C(=O)N(Cc2ccco2)Cc2cccs2)c(O)c1 | -6.63 |
| COc1ccc(NC(=O)CCC(=O)Nc2nnc(CC(C)C)s2)cc1Cl | 20 |
| COc1ccc(Cl)cc1NC(=O)CN(C(=O)c1ccco1)C1CCCCC1 | -2.36 |
| C=CCOc1cccc(C2NC(=O)c3ccccc3O2)c1 (centres unmarked) | 21.4 |
| Cc1cccc(OCCn2c(=O)n(C)c3ccccc32)c1 | -13.6 |
| COCCCNC(=O)Cn1ccc(N)nc1=O | 11.4 |
| COc1ccc2c(c1)CC/C(=C/c1ccccn1)C2=O | 3.19 |
| Cc1c(C)c2ccc(OC(C)C(=O)NCCCn3ccnc3)c(C)c2oc1=O (centres unmarked) | -6.05 |
| CCOC(=O)c1c(CN(C)C)n(-c2ccc(C)cc2)c2cc(Br)c(O)cc12 | -35.8 |
| COc1cccc(Nc2ncc(C(=O)O)c3ccccc23)c1 | -1.48 |
| O=C(CSc1nnc(-c2ccc(Br)cc2)n1CCc1ccccc1)NC1CCS(=O)(=O)C1 (centres unmarked) | -86.8 |
| O=C1OC/C(=C(/O)c2ccc(Cl)cc2)C1=O | 17 |
| CCOC(=O)N1CCN(C(=O)C2CCN(C(=O)c3cc4sccc4n3CC)CC2)CC1 | -28.8 |
| Cc1nc2ccc(Cl)cc2c(=O)n1-c1ccccc1Cl | 5.06 |
| CCOC(=O)c1c(NC(=O)CCN2C(=O)c3ccccc3C2=O)sc(C(=O)OC(C)C)c1C | -4.35 |
| COc1ccc(-n2c(CNC(=O)c3cccs3)n[nH]c2=S)cc1 | 27.7 |
| CCOc1ccc(N2CC(C(=O)OCC(=O)c3ccc(OC)cc3)CC2=O)cc1 (centres unmarked) | -56 |
| CCN1CCN(C(=O)c2cc3sccc3n2CC(=O)c2ccccc2)CC1 | -45.5 |
| O=C(Nc1cccc(C(F)(F)F)c1)NC1CCN(S(=O)(=O)c2ccc(F)cc2)CC1 | 12.2 |
| C/C(N)=C(/C#N)C(=O)CSc1nc2ccccc2c(=O)n1CCCOC(C)C | -21.2 |
| CC(C)(CN1CCN(Cc2ccccc2)CC1)NS(=O)(=O)c1ccccc1 | -39.6 |

| Compound | hERG current change (%, negative = inhibition) at 10uM [%] |
| --- | --- |
| COc1ccc(C2/C=C\CN(S(=O)(=O)c3ccc4ccccc4c3)CC(=O)N2Cc2ccc(F)cc2)cc1 (centres unmarked) | 8.33 |
| Cc1ccc(NC(=S)NCC2CCN(C(C)c3ccccc3)C2)cc1 (centres unmarked) | -57.5 |
| COC(=O)c1ccc(CN2CCC(Oc3cccc(C(=O)N4CCCC4)c3)CC2)cc1 | -50.8 |
| CCN(CC)CCCNC(=O)c1cc2c(Cl)nc3ccccc3c2s1 | -47.1 |
| Cc1ccc(Oc2ncccc2/C=N/OCc2ccc(Cl)cc2Cl)cc1 | 14.7 |
| Cc1cc(C)cc(NC(=O)NCC2CCN(Cc3cc(C)ccc3C)CC2)c1 | -51 |
| Cn1nc(C(F)(F)F)c(-c2cccc(C(F)(F)F)c2)c1NC(=O)c1ccco1 | -66.6 |
| CCc1cc(C(c2ccccc2OC)N2CCOCC2)c(NC(=O)c2ccccc2)s1 (centres unmarked) | 21.3 |
| O=C(CCS(=O)(=O)Cc1ccccc1)N1CCc2ccccc2C1 | -0.206 |
| CCOC(=O)C1(CCOC)CCN(C(=O)Cc2ccc3ccccc3c2)CC1 | -0.72 |
| COc1ccc(NC(=O)CSc2c3c(nc4ccccc24)CCC3)c(OC)c1 | -36.9 |
| CCOC(=O)Nc1ccc2c(c1)N(C(=O)CCN1CCOCC1)c1ccccc1S2.Cl | -7 |
| CN1C[C@@H]2C(c3ccc(Cl)nc3)C3(c4ccc(C#N)cc4)CC2(C3)[C@H]1c1ccccc1 (some centres unmarked) | -54.9 |
| Cn1c(SCC(=O)OC2CCCCC2)nnc1-c1ccc2c(c1)OCO2 | -19.7 |
| O=C(Nc1ccncc1)c1ccc2c(c1)OCCO2 | 11.8 |
| CC(C)C(=O)NC(c1cccs1)c1cc([N+](=O)[O-])c2cccnc2c1O (centres unmarked) | 31.7 |
| O=C(COc1ccccc1-c1ccccc1)N/N=C/c1ccncc1 | -26.2 |
| COc1ccc(CN2CCC(CO)(Cc3cccc(C(F)(F)F)c3)CC2)cc1Cn1cccn1 | -75.7 |
| CCCC1(C(=O)OCC)NC(c2ccc(N(C)C)cc2)C2C(=O)N(c3ccc(F)cc3)C(=O)C21 (centres unmarked) | -8.18 |
| COc1ccc(-c2nsc3c(N4CCN(C(=O)c5ccco5)CC4)ncnc23)cc1 | 10.9 |
| Cc1ccc(NCC(=O)N/N=C/c2ccc(OC(=O)c3ccco3)cc2)cc1 | 1.76 |
| O=C(O)CSc1ccc2nnc(-c3cccnc3)n2n1 | 12.2 |
| CN1CCC(=O)N([C@H](CN=[N+]=[N-])c2ccccc2)CC1 | 6.65 |
